JNK3 blocker – blocks human JNK3 kinase activity; P53779; purified JNK3 kinase activity, HTS; inhibition, % at 8 µM; 60,000 tested, 0.61% active; AID 746; in the data active = inhibition above about 17%
PKA inh – inhibitors of human protein kinase A. PKA Kemptide phosphorylation, Kinase-Glo ATP luminescence. 65,000 tested, 0.1% active. inhibition, % at 6 µM;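 active = inhibition above the screen-wide mean inhibition plus 3 SD, cut at about 21% in these data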
HER2 expr 66K – inhibitors of human Her2 kinase expression; SKBR-3 HER2 protein level, AlphaScreen, 18-24 h; active compounds read low; HER2 level % of control, % at 10 µM; P04626; AID 645; 65,000 tested, 0.69% active;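 active = HER2 level under 5% of the carrier-only control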;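 note: lower value means stronger loss of Her2 protein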
SK-BR-3 tox 24h – SK-BR-3 proliferation inhibitors; viability, % at 10 µM; 41,000 tested, 0.47% active; SK-BR-3 viability, CellTiter-Glo ATP luminescence, 24 h; active compounds read low; AID 847;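 active = viability at or below the median of all test compounds minus 3 SD, in both replicates if run twice, cut at about 45% in these data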
ROCK2 blocker – inhibitors of human Rho kinase 2; purified ROCK2, Kinase-Glo ATP depletion luminescence; 60,000 tested, 0.35% active; O75116; inhibition, % at 6 µM;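 active = inhibition above the screen-wide mean inhibition plus 3 SD, cut at about 18% in these data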
Target sequence (O75116 whole entry, looked up): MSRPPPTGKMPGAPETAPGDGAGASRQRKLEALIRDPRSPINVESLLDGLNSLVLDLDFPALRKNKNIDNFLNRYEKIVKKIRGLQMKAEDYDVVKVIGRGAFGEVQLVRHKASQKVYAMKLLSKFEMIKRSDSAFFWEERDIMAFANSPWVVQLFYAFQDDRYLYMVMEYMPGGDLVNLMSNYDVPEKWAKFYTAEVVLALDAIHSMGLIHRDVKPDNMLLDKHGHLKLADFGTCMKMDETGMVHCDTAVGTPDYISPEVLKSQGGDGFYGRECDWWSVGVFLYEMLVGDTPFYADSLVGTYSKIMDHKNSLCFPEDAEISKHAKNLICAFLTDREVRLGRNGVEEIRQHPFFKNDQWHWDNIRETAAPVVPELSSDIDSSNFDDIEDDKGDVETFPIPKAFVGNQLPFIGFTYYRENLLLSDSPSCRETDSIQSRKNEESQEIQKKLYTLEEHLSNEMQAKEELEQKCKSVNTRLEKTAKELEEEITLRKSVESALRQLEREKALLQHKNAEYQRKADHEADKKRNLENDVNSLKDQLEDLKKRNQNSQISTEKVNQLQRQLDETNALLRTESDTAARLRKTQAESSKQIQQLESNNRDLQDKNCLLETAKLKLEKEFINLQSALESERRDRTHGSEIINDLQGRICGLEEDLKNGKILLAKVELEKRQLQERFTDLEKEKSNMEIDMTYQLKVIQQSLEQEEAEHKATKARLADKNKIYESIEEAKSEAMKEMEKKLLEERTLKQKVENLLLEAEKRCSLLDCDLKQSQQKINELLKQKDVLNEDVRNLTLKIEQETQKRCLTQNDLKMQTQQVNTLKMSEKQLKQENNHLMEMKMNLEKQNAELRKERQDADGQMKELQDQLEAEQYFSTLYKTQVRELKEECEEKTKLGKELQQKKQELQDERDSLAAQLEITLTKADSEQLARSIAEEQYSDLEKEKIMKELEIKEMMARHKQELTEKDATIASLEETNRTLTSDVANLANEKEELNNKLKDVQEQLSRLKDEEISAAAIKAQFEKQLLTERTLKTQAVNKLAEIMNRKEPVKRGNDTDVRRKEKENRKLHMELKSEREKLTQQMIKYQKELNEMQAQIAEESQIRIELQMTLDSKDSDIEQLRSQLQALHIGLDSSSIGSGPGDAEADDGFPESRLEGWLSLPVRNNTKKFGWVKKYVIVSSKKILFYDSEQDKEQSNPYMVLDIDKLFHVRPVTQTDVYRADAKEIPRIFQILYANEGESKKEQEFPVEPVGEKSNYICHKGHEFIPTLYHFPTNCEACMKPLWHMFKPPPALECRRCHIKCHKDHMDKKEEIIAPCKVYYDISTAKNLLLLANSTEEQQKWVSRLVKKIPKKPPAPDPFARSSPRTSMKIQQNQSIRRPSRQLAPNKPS
Hits are given with their value; . = inactive; / = no result shown. Hits are enriched below; roughly 1.5% of the tested compounds scored in any of these assays.

SMILES	JNK3 blocker	PKA inh	HER2 expr 66K	SK-BR-3 tox 24h	ROCK2 blocker
CC(=O)N1CCc2cc(S(=O)(=O)NC(CC(C)C)C(=O)N3CCn4c3nc3ccccc34)ccc21 (stereo unspecified)	.	.	.	/	.
COc1ccccc1-c1cc(C(F)(F)F)nc(S(=O)(=O)CCCC(=O)Nc2cc(C)on2)n1	.	.	-16	.	.
CCN(CC(F)(F)C(F)F)S(=O)(=O)c1ccc(NC(=O)OC)cc1	.	.	.	.	.
COC(=O)c1c(NC(=O)Cc2cccs2)sc(C)c1C	18	.	.	.	.
COc1ccc(-c2nnc(SCC(=O)NC(C)c3ccccc3)o2)cc1OC (stereo unspecified)	.	.	.	.	.
CCC12CCCN3CCC4(C(=C(C(=O)OC)C1)Nc1ccccc14)C32 (stereo unspecified)	.	.	.	/	.
O=C(O)c1n[nH]c2ccccc12	/	.	.	.	/
Fc1cc2nccnc2cc1N1CCSCC1	23	.	.	.	.
Brc1ccc(-c2nn3c(-c4ccco4)nnc3s2)o1	25	.	.	.	.
O=C1CC(NCc2ccccc2F)C(=O)N1c1ccccc1 (stereo unspecified)	.	.	.	39	.
COc1ccc(OC)c(NC(=O)CSc2nnc(Cn3c(=O)sc4ccccc43)n2C)c1	.	.	.	/	.
Cc1ccc(-c2nc(NC(=O)CSc3nnc4scc(-c5ccccc5)n34)ns2)cc1	.	.	/	/	.
N#Cc1c(NCc2ccccc2)ccnc1NCc1cccnc1	75	.	.	.	.
CCN(C(=O)COC(=O)c1cc(C)n(-c2ccc(F)cc2)c1C)C1CCS(=O)(=O)C1 (stereo unspecified)	.	.	-20	/	.
CCOC(=O)c1cccc2c1-c1ccccc1/C2=N/O	53	.	.	.	.
CC(C)(CNC(=O)c1cccs1)CNC(=O)c1cccs1	.	.	.	/	.
COc1ccccc1-c1cc(C(F)(F)F)nc(N2CCCC2)n1	/	.	.	.	/
Cc1ccc(Nc2nc(C(=O)NCc3ccco3)cs2)cc1	.	.	.	.	.
CCCCOC(=O)C(C#N)c1nc2ccccc2nc1N1CCN(Cc2ccc3c(c2)OCO3)CC1 (stereo unspecified)	.	.	-55	.	.
Cc1cc(C(F)F)n2ncc(C(=O)NCc3ccccc3C(F)(F)F)c2n1	19	.	.	.	.
O=C1C(C=Nc2ccccc2O)=C(O)c2ccccc21	35	.	.	.	.
Cn1c(=O)c2c(SCc3cccc(C(F)(F)F)c3)nc(-c3ccco3)nc2n(C)c1=O	.	.	-4.9	/	.
Cc1nnc(SCC(=O)c2c(N)n(C)c(=O)n(C)c2=O)n1Cc1ccccc1	.	.	-33	/	.
COc1ccc2ncn(-c3ccccc3)c2c1	30	.	.	.	.
CCOC(=O)N1CCN(c2cc3nccnc3cc2F)CC1	.	.	.	.	.
SMILES	JNK3 blocker	PKA inh	HER2 expr 66K	SK-BR-3 tox 24h	ROCK2 blocker
c1ccc(-c2n[nH]c3ccccc23)cc1	84	.	.	/	.
CCOc1cc(C(=O)NCCOC)ccc1OC	.	.	-8.0	.	.
CC1(C)CC(=O)C2=C(C1)OC(=O)C2(NC(=O)c1cccs1)C(F)(F)F (stereo unspecified)	.	.	-12	.	.
CCOC(=O)C1C(c2ccccc2Cl)NC(=O)N(C)C1(O)C(F)(F)F (stereo unspecified)	.	.	-28	.	.
COc1ccccc1-c1cc(C(F)(F)F)nc(S(=O)(=O)CCCC(=O)N2CCCCC2C)n1 (stereo unspecified)	.	.	-17	38	.
COc1cc(C)nc(NC(=O)COc2ccc(Cl)cc2C)n1	.	.	.	.	.
COC(=O)Nc1ccc(S(=O)(=O)N(CCO)CC(F)(F)C(F)F)cc1	.	.	-19	.	.
Cc1nnc(SCc2nnc(-c3ccccc3Br)o2)n1-c1ccccc1	.	.	-12	/	.
Cc1ccc(SCc2cn3c(C)csc3n2)cc1	.	.	.	.	.
Cc1ccc(-c2ccc(/C=N/c3ncn[nH]3)o2)cc1Cl	.	.	.	35	.
CCc1nc(C)ccc1OCC(=O)NCCCN(C)C	.	.	-28	.	.
CC(C)C(NC(=O)C1CCCCC1)C(=O)Nc1ccc2c(c1)OCCO2 (stereo unspecified)	.	.	.	/	.
CN1/C(=C\C(=O)c2ccco2)C(C)(C)c2ccccc21	.	.	.	/	.
CN(C)c1ccnc(NCc2ccccc2)c1C#N	.	.	.	/	.
CC1CN(CC(=O)N2CCc3[nH]c4ccccc4c3C2)CC(C)O1 (stereo unspecified)	.	.	.	.	.
COC(=O)CN1CCN(C(=O)c2ccc(F)cc2)c2ccccc2C1	.	.	.	.	.
Cc1cc(Cl)ccc1OCc1nc(-c2ccc(O)cc2)n[nH]1	.	.	.	.	27
COCCNC(=O)C1CCN(S(=O)(=O)c2ccccc2)CC1	.	.	.	.	.
CCOC(=O)c1c2n(c3ccc(O)cc13)CCC2	/	.	.	.	/
COc1ccccc1-c1cc(C(F)(F)F)nc(S(=O)(=O)CCCC(=O)NC(C)C)n1	.	.	-13	.	.
CCOC(=O)c1c(C)[nH]c2ccc(O)cc12	18	.	.	.	.
COCCNC(=O)c1ccccc1NC(=O)c1ccc(OC)c(OC)c1	.	.	.	.	.
CCN(CC)C(=O)c1csc(Nc2ccc(C)cc2)n1	.	.	-20	38	.
Cc1ccc(O)c(N=CC2=C(O)c3ccccc3C2=O)c1	.	.	.	.	.
COc1ccc(Br)cc1C1NC(=O)c2c(sc3c2CCN(C)C3)N1 (stereo unspecified)	.	.	.	43	.
SMILES	JNK3 blocker	PKA inh	HER2 expr 66K	SK-BR-3 tox 24h	ROCK2 blocker
CCS(=O)(=O)C(=C1NCCO1)S(=O)(=O)CC	.	.	.	.	.
Cc1nnc(SCc2nnc(-c3ccc(Cl)cc3)o2)n1-c1ccccc1	.	.	.	/	.
CN1/C(=C/C(=O)c2nc(S(C)(=O)=O)ncc2Cl)C(C)(C)c2ccccc21	.	.	-15	/	.
NC(=O)C1CCN(C(c2ccccc2Cl)c2nnnn2Cc2ccc3c(c2)OCO3)CC1 (stereo unspecified)	.	.	.	.	.
N#Cc1c(-c2ccco2)nc(SCc2ccc(F)cc2)[nH]c1=O	33	.	.	/	.
Cn1c(=O)oc2cc(S(=O)(=O)Nc3ccc4c(c3)OCO4)ccc21	.	.	.	.	.
COc1ccccc1-c1cc(C(=O)Nc2cc(C)on2)no1	.	.	.	.	.
Cc1ccc2nc(Nc3ccccc3)c(/C=N/O)c(=O)n2c1	.	.	-25	/	.
CCCCNC(=O)CC(=O)Nc1ccccc1C(=O)O	.	.	.	.	.
COc1ccc(-n2cnc3cc(NCc4cccs4)ccc32)cc1	.	.	.	.	.
CC1CC(C)CN(CC(=O)N2CCc3[nH]c4ccccc4c3C2)C1 (stereo unspecified)	.	.	.	43	.
CC(C)C(NC(=O)C1CCCCC1)C(=O)Nc1ccncc1 (stereo unspecified)	.	.	.	.	76
COC(=O)c1c(NC(=O)Cc2cccs2)sc2c1CCCC2	.	.	.	.	.
